Inconclusive results are not listed. A number with no mark means an inactive call. Calls of active or inactive are those of the source. Calls follow the shape of the full dose curve.
Assay: Cytotoxicity counterscreen for inhibitors of SARS-CoV-2 cell entry (AID 1645845); also: nearly all actives have a fitted effect of over 50% in size
Conditions: cell viability (SARS-CoV-2 entry assay cells); series mostly up to 57.1 µM; activity change, negative = cytotoxicity: at the top concentration
How it was run: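 48 h compound treatment (after 1 h preincubation), HEK293-ACE2 cells, 37 C/5% CO2; ATP luminescence endpoint; normalized to cell wells and media blanks.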
% is scaled to controls: 0 for no effect and ±100 for the full control effect; potency is read from the fitted curve at half-maximal effect.

Compound	Potency	activity change, negative = cytotoxicity	outcome
Cn1cncc1[C@@](N)(c1ccc(Cl)cc1)c1ccc2c(c1)c(-c1cccc(Cl)c1)cc(=O)n2C	inactive	–	–
COc1ccc2c3n(c(=NC(=O)c4cccnc4)nc2c1OC)CCN3	–	3.4% [at 5.25 µM]	–
Cc1cccc(-c2[nH]ncc2-c2ccc3ncccc3n2)n1	–	–	inactive
CN1CCN(c2c(F)cc3c(=O)c(C(=O)O)cn4c3c2OCN4C)CC1	–	–	inactive [at 27.1 µM]
Nc1nc2c(ncn2CCC(CO)CO)c(=O)[nH]1	–	–	inactive
COc1ccccc1O	–	-1.97%	–
C[C@H](NC(=O)Cc1cc(F)cc(F)c1)C(=O)N[C@@H]1C(=O)N(C)c2ccccc2-c2ccccc21	–	2.61%	–
COc1ccc2cc(CCC(C)=O)ccc2c1	–	-17%	–
C[C@@H](N)C(=O)O	–	1.12%	–
CC(C)CCCC(C)CCCC(C)CCCCC(C)CCCC(C)CCCC(C)C (configuration not stated)	–	–	inactive
Cn1cc(-c2[nH]c3cc(NC(=O)[C@H](N)C4CCCCC4)cc4c3c2C=NNC4=O)cn1	15.8 µM (active)	–	–
CCCCC(CC)COC(=O)/C=C/c1ccc(OC)cc1 (configuration not stated)	–	-5.66%	–
CC(C)(Sc1ccc(CCN(CCCCC2CCCCC2)C(=O)NC2CCCCC2)cc1)C(=O)O	–	1.76%	–
CCNC(=O)c1noc(-c2cc(C(C)C)c(O)cc2O)c1-c1ccc(CN2CCOCC2)cc1	–	-8.08%	–
CC[C@@H](C)[C@H](NC(=O)[C@H](CC1CCCCC1)NC(=O)c1ccno1)C(=O)N1CCC2(CCc3ccccc32)CC1	–	-17.6%	–
O=C(O)CNC(=O)CNC(=O)CNC(=O)CSC(=O)c1ccccc1	–	–	inactive
CN[C@@H](C)C(=O)N[C@H]1CCCC[C@H]2CC[C@@H](C(=O)N[C@@H](c3ccccc3)c3cn(CCCCc4ccc(CCCCn5cc([C@@H](NC(=O)[C@@H]6CC[C@@H]7CCCC[C@H](NC(=O)[C@H](C)NC)C(=O)N76)c6ccccc6)nn5)cc4)nn3)N2C1=O	–	-9.37%	–

Source: PubChem BioAssay (NCATS)
